Calls of active or inactive are those of the source. Unless noted, the rule behind the calls is not given here.
Target: Homeobox protein Hox-A13 (Mus musculus) (UniProt Q62424)
Sequence (Q62424 whole entry, looked up): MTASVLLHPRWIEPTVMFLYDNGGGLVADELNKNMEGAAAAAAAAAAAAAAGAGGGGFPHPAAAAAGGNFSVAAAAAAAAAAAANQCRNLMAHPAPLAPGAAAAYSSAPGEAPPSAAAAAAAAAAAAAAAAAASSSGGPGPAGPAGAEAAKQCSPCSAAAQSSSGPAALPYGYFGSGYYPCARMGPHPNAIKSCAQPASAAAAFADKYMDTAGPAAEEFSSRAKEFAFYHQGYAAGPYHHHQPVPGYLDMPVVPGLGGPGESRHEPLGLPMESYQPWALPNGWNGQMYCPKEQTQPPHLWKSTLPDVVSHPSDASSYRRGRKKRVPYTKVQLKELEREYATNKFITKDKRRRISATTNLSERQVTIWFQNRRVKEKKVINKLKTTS
Assay: disruptors of Hoxa13 oligonucleotide interaction – biochemical, fluorescence polarization, labeled oligonucleotide, primary screen (AID 1185)
Details: Hoxa13:DNA binding, 15 min, higher = more signal, called active from +8 up or from −8 down
In the case of `COc1ccc(NC(=O)O[C@H]2[C@H](OC(=O)Nc3ccc4c(c3)OCO4)[C@@H](OC(=O)Nc3ccc4c(c3)OCO4)[C@@H](OC)O[C@@H]2CO)cc1`, the z-score is reported as -6.9 (inactive). With `C=CCN1C(=O)[C@]2(CC=C)N=C(c3ccc(OCCCO)cc3)O[C@@H]2c2ccccc21` the z-score was -0.0163 (inactive). For `CC1CC/C=C\[C@H]2OC34C=CCN(C(C)C)C(=O)[C@H]3N(CCCCCO)C(=O)[C@@H]4C2C(=O)O1` (stereo not given in full), the z-score was -3.89 (inactive). For `COC(=O)[C@@]1(Cc2ccccc2)[C@H]2c3cc(C(=O)N4CCCC4)n(Cc4ccsc4Br)c3C[C@H]2CN1C(=O)c1ccccc1`, the z-score was -3.29 (inactive). For `NCCCCCNC(=O)[C@@H]1C[C@@H]2C(=O)N[C@@H](CCCCN)C(=O)N2[C@@H]1c1cccc(OCCO)c1`, the z-score was -0.453 (inactive). In the case of `CCOC(=O)C1=CC[C@@H](c2ccc([N+](=O)[O-])cc2)N(S(=O)(=O)c2ccc(C)cc2)[C@H]1c1ccccc1`, the z-score is reported as 2.35 (inactive). For `CC(C)c1ccc(NN2C(C(O)c3ccco3)C=CC3C(=O)N(c4ccccc4)C(=O)C32)cc1` (stereo not given), the z-score was -3.14 (inactive). In the case of `COC1(C)CN(Cc2ccccc2Br)[C@H](/C=C/c2ccccc2)[C@H](Cc2ccccc2)O1` (stereo not given in full), the z-score is reported as 0.471 (inactive). In the case of `CC=CC(O)C1C=CC2C(=O)N(C)C(=O)C2N1N1CCCCC1` (stereo not given), the z-score is reported as -7.38 (inactive). With `CCOC(=O)C1=CC[C@@H](c2cc(Cl)ccc2Cl)N(S(=O)(=O)c2ccc(C)cc2)[C@H]1c1ccc(OC)cc1` the z-score was -1.08 (inactive). In the case of `C=C(CCCC)C(=O)CC[C@@H](OC(=O)c1ccccc1-c1ccccc1C(=O)O)c1cccc(OCCO)c1`, the z-score is reported as -5.72 (inactive). In the case of `CC(C)(C)OC(=O)CC[C@@]1(C(=O)O)N=C(c2ccc(OCCCO)cc2)O[C@@H]1c1ccccc1CN=[N+]=[N-]`, the z-score is reported as -4.73 (inactive). For `O=C1C[C@]2(c3ccc([N+](=O)[O-])cc3)C(=O)N(Cc3ccccc3)c3cc(CO)ccc3[C@H]2N1CC12CC3CC(CC(C3)C1)C2`, the z-score was -1.07 (inactive). With `O=C(CS)NCCCCCCNC(=O)[C@@H]1C[C@@H]2C(=O)N3CCC[C@H]3C(=O)N2[C@@H]1c1cccc(OCCO)c1` the z-score was -3.25 (inactive). In the case of `CN(C)CCCCNC(=O)[C@H]1C[C@H]2C(=O)N[C@@H](CCCCN(C)C)C(=O)N2[C@H]1c1cccc(OCCO)c1`, the z-score is reported as -3.26 (inactive).

System: not listed separately
Assay: blockers of DNA damage checkpoint Chk1 activation – imaging, HeLa, hydroxyurea, phospho-Chk1 antibody, percent positive cells, primary screen (AID 1186)
Details: hydroxyurea-induced phospho-Chk1 immunofluorescence imaging, higher = more signal
For `COCC(=C=CC[C@H](O)c1ccc(OCCO)cc1)C[C@H](O)COCc1ccccc1`, the z-score was -0.364 (inactive). With `O=C1NC(=O)C2C1C=CC(C(O)c1cc(C(F)(F)F)cc(C(F)(F)F)c1)N2Nc1ccc(Cl)cc1Cl` (stereo not given) the z-score was 1.15 (inactive). With `COC(=O)[C@H](Cc1ccccc1)N1CC(/C=C/C2CC2)=C[C@@H]1[C@@H](O)Cc1ccccc1` the z-score was -0.613 (inactive). For `NC(=O)NCC#Cc1ccc2c(c1)[C@]1(C(=O)N2)[C@H](C(=O)Nc2nc3ccccc3s2)[C@H]2C(=O)O[C@H](c3ccccc3)[C@H](c3ccccc3)N2[C@@H]1c1ccc(O)cc1`, the z-score was 0.118 (inactive). In the case of `O=C1O[C@@H](c2ccccc2)[C@@H](c2ccccc2)N2[C@@H](c3ccc(O)cc3)[C@]3(C(=O)Nc4ccc(C#CC5=CCCCC5)cc43)[C@@H](C(=O)N3CCN(c4ncccn4)CC3)[C@H]12`, the z-score is reported as -0.0981 (inactive). In the case of `CC(=O)NCCCC[C@@H]1NC(=O)[C@@H]2C[C@H](C(=O)O)[C@H](c3ccc(O)cc3)N2C1=O`, the z-score is reported as 0.318 (inactive). With `COc1cc(CO)cc(I)c1O[C@H]1C=C(C(=O)NCCO)C[C@@H](NCc2ccccc2F)[C@@H]1O` the z-score was -0.24 (inactive). With `O=C1NCC(=O)N2[C@@H]1C[C@@H](C(=O)O)[C@H]2c1ccc(O)cc1` the z-score was 0.0155 (inactive). For `COC(=O)[C@@]1(Cc2ccc(F)cc2)[C@H]2c3cc(C(=O)N4CCCC4)n(CCF)c3C[C@H]2CN1C(=O)c1ccccc1`, the z-score was -0.323 (inactive). For `C[C@]1(C(=O)O)c2ccccc2C(=O)N(Cc2ccccc2)[C@H]1c1ccc(CO)cc1`, the z-score was -0.107 (inactive). With `CCOC(=O)C[C@H]1[C@H](OC(=O)c2ccc(-c3ccccc3)cc2)[C@@H](NC(=O)C2CCCCC2)c2cc(OCCCO)ccc2N1C(=O)c1ccccc1` the z-score was -0.0374 (inactive). In the case of `O=C1O[C@@H](c2ccccc2)[C@@H](c2ccccc2)N2[C@@H](c3ccccc3OCCO)[C@]3(C(=O)Nc4ccccc43)[C@@H](C(=O)NC[C@H](O)c3ccccc3)[C@H]12`, the z-score is reported as -0.152 (inactive). For `C=CC1c2cc(O)c(OC)cc2CCN1Cc1sc2ccccc2c1Cl` (stereo not given), the z-score was 0.326 (inactive). In the case of `CC(C)CN1C(=O)[C@@]2(c3ccc([N+](=O)[O-])cc3)CC(=O)N(CC34CC5CC(CC(C5)C3)C4)[C@@H]2c2ccc(CO)cc21`, the z-score is reported as 0.016 (inactive). In the case of `COCCOC(=O)N1C(=O)[C@@]2(c3cc(C#Cc4ccc(OC)cc4)ccc31)[C@H](C(=O)N1CCN(c3ncccn3)CC1)[C@H]1C(=O)O[C@H](c3ccccc3)[C@H](c3ccccc3)N1[C@@H]2c1ccccc1OCCO`, the z-score is reported as -0.019 (inactive). With `CCOC(=O)C[C@H]1[C@H](OC(=O)Cc2ccc3c(c2)OCO3)[C@@H](NC(=O)Cc2ccc(OC)cc2)c2cc(OCCCO)ccc2N1C(=O)c1ccccc1` the z-score was -0.543 (inactive). In the case of `[N-]=[N+]=Nc1ccccc1C[C@]1(C(=O)NCc2ccccc2)N=C(c2ccc(OCCCO)cc2)O[C@H]1c1ccccc1`, the z-score is reported as 0.0726 (inactive). In the case of `COC(=O)Cn1c(C(=O)N2CCCC2)cc2c1C[C@H]1CN(C(=O)c3ccccc3)[C@@](Cc3ccc(F)cc3)(C(=O)OC)[C@@H]21`, the z-score is reported as -1.49 (inactive). With `COc1ccc(NN2C(C(O)c3ccco3)C=CC3C(=O)N(C4CCCCC4)C(=O)C32)cc1` (stereo not given) the z-score was -0.266 (inactive). In the case of `CCCCN1CC=CC23O[C@@H]4C=CCOC(=O)[C@@H]4[C@H]2C(=O)N(C(C)CO)[C@@H]3C1=O` (stereo not given in full), the z-score is reported as -0.525 (inactive). With `COc1ccc(NC(=O)O[C@H]2[C@H](OC(=O)Nc3ccc4c(c3)OCO4)[C@@H](OC(=O)Nc3ccc4c(c3)OCO4)[C@@H](OC)O[C@@H]2CO)cc1` the z-score was -0.0538 (inactive). With `C=CCN1C(=O)[C@]2(CC=C)N=C(c3ccc(OCCCO)cc3)O[C@@H]2c2ccccc21` the z-score was -0.0194 (inactive). For `CC1CC/C=C\[C@H]2OC34C=CCN(C(C)C)C(=O)[C@H]3N(CCCCCO)C(=O)[C@@H]4C2C(=O)O1` (stereo not given in full), the z-score was 0.453 (inactive). With `COC(=O)[C@@]1(Cc2ccccc2)[C@H]2c3cc(C(=O)N4CCCC4)n(Cc4ccsc4Br)c3C[C@H]2CN1C(=O)c1ccccc1` the z-score was 0.17 (inactive). For `NCCCCCNC(=O)[C@@H]1C[C@@H]2C(=O)N[C@@H](CCCCN)C(=O)N2[C@@H]1c1cccc(OCCO)c1`, the z-score was 0.0424 (inactive). In the case of `CCOC(=O)C1=CC[C@@H](c2ccc([N+](=O)[O-])cc2)N(S(=O)(=O)c2ccc(C)cc2)[C@H]1c1ccccc1`, the z-score is reported as -0.137 (inactive). In the case of `CC(C)c1ccc(NN2C(C(O)c3ccco3)C=CC3C(=O)N(c4ccccc4)C(=O)C32)cc1` (stereo not given), the z-score is reported as -0.881 (inactive). For `COC1(C)CN(Cc2ccccc2Br)[C@H](/C=C/c2ccccc2)[C@H](Cc2ccccc2)O1` (stereo not given in full), the z-score was -1.6 (inactive). For `CC=CC(O)C1C=CC2C(=O)N(C)C(=O)C2N1N1CCCCC1` (stereo not given), the z-score was 0.436 (inactive). With `CCOC(=O)C1=CC[C@@H](c2cc(Cl)ccc2Cl)N(S(=O)(=O)c2ccc(C)cc2)[C@H]1c1ccc(OC)cc1` the z-score was -0.256 (inactive). For `C=C(CCCC)C(=O)CC[C@@H](OC(=O)c1ccccc1-c1ccccc1C(=O)O)c1cccc(OCCO)c1`, the z-score was 0.456 (inactive). For `CC(C)(C)OC(=O)CC[C@@]1(C(=O)O)N=C(c2ccc(OCCCO)cc2)O[C@@H]1c1ccccc1CN=[N+]=[N-]`, the z-score was -0.0889 (inactive). In the case of `O=C1C[C@]2(c3ccc([N+](=O)[O-])cc3)C(=O)N(Cc3ccccc3)c3cc(CO)ccc3[C@H]2N1CC12CC3CC(CC(C3)C1)C2`, the z-score is reported as 0.0585 (inactive). With `O=C(CS)NCCCCCCNC(=O)[C@@H]1C[C@@H]2C(=O)N3CCC[C@H]3C(=O)N2[C@@H]1c1cccc(OCCO)c1` the z-score was -1.31 (inactive). For `CN(C)CCCCNC(=O)[C@H]1C[C@H]2C(=O)N[C@@H](CCCCN(C)C)C(=O)N2[C@H]1c1cccc(OCCO)c1`, the z-score was 0.368 (inactive).

From PubChem BioAssay
